Laboratory results: PubChem BioAssay (NCATS)
Unmarked numbers belong to inactive results. Activity calls are given as the source filed them. Calls come from the whole dose curve; as a rule, active = well fitted inhibition curve with a large enough effect; inconclusive = small, poorly fitted or top-dose-only effect; inactive = flat fitted curve, though single readings scatter.

system: Nanoluciferase (engineered Oplophorus gracilirostris luciferase); test: Primary Nanoluciferase (NLuc) qHTS assay for identification of artifact compounds. (AID 1845222); conditions: NLuc-conditioned medium, Nano-Glo luminescence, 5 min; series mostly up to 54.1 µM; activity, negative = inhibition: at the top concentration;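 for activity, negative = inhibition: NLuc secreted into diluted conditioned medium of S16 cells; 0% = DMSO and -100% = no enzyme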
Summary of the method: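 NLuc from S16 cell medium (1:55) plus test compounds, 15 min, room temperature. Luminescence after Nano-Glo (1:100) addition, 5 min.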
Potency is the fitted concentration of half-maximal effect.

Point of comparison: `C=C1CC2OC(=O)C(COC)C2C(OC(=O)/C(C)=C\C)CC2(C)OC1=CC2=O` (centres undefined), “activity, negative = inhibition” value -0.811%. Against it:
- COc1ccc(S(=O)(=O)Nc2c(C)cc(C)cc2C)cc1 — higher, 0%
- CC1=C(C(=O)Nc2cc(Cl)ccc2Cl)C(c2ccco2)C2=C(CCCC2=O)N1 (centres undefined) — lower, -6.04%
- CCCCc1c(-c2ccc(OC)cc2)[nH]c2nccnc12 — lower, -6.5%
- CC(C)S(=O)(=O)Nc1ccc(F)c(C(=O)c2c[nH]c3ncc(-c4cccnc4)cc23)c1F — lower, -8.48%
- O=C(N[C@@H]1CCCc2c1cnn2-c1ccc(F)cc1F)c1ccccn1 — higher, 1.26%
- Cn1ncc(Cl)c1-c1cc(C(=O)N[C@H](CN)Cc2cccc(F)c2)sc1Cl — higher, -0.416%
- O=C(NCCCn1ccnc1)c1cc(-c2ccco2)on1 — lower, -4.2%
- CN(C)C(=O)NC1(c2ccccc2)CCN(CCC[C@]2(c3ccc(Cl)c(Cl)c3)CCCN(C(=O)c3ccccc3)C2)CC1 — lower, -4.26%
- CCN(Cc1cc(Nc2nc(C)cn3c(-c4cn[nH]c4)cnc23)sn1)C(C)(C)CO — lower, -1.43%
- O=S(=O)(NCc1ccccn1)c1ccc(Br)c2ccccc12 — lower, -6.16%
- COc1cc(/C=C2\CC[C@H]3COC[C@@H](c4cc(F)c(F)c(F)c4)N3C2=O)ccc1-n1cnc(C)c1 — lower, -1.39%
- NC(N)=N/N=C/c1ccccc1Cl — lower, -1.01%
- CO[C@@H]1[C@H](O)CCC2(CO2)[C@H]1[C@@]1(C)O[C@@H]1CC=C(C)C (some centres undefined) — lower, -1.81%
- O[C@@](Cc1ncc(CC2(C(F)(F)F)CC2)[nH]1)(c1ccc(-n2cccn2)cc1)C(F)(F)F — lower, -4.49%
- COc1ccc(-c2ccc3c(N4CCOCC4C)nc(N4CCOCC4C)nc3n2)cc1CO (centres undefined) — higher, 1.03%
- CCn1c(-c2nonc2N)nc2c(C#CCO)ncc(OCCCN)c21 — higher, 4.5%
- C=C1C(=O)OC2C1CCC1(C)C(O)CC=C(C)C21 (centres undefined) — higher, -0.749%
- COC(=O)c1cc2c(C(F)(F)F)cc(-c3ccccc3)cc2n1O — higher, 2.73%
- CCCc1cc(C)n(C)c(=O)c1CN(C)C(=O)c1cc(-c2ccc(N3CCN(C(C)C)CC3)nc2)cc2c1cnn2C(C)C — higher, 0.856%
- Cc1ccc(F)cc1S(=O)(=O)N[C@@H]1CCN(Cc2ccc(OC(C)C)cc2)C1 — lower, -9.11%
- CC12CCC3C1C(c1c(cc(O)c(C(=O)c4ccccc4)c1O)O2)C3(C)C (centres undefined) — higher, -0.707%
- Cc1ccc(C)c(NS(=O)(=O)c2cc(C(=O)Nc3ccccc3-c3ccccc3)ccc2C)c1 — higher, 0.458%
- C=C(C)C(=O)O[C@H]1C[C@@](C)(O)C2(O)CCC(C)(/C=C3/OC(=O)C(COC)=C31)O2 (some centres undefined) — lower, -7.38%
- Cn1c(=O)c(F)c(Nc2ccc(I)cc2F)c2c(=O)n(CC(O)CO)cnc21 (centres undefined) — lower, -17%
- Cc1cccc(CC(=O)N2CCc3c2ccc(-c2cn(C)c4ncnc(N)c24)c3F)n1 — lower, -2.52%
- CC(=O)N1CCN(CCOc2ccc(C3CCN(C4=Nn5c(nnc5C(F)(F)F)CC4)CC3)cc2)CC1 — lower, -3.07%
- O=C(Nc1nc2cc(C(F)(F)F)cc(NC3CC3)n2n1)c1cccnc1 — higher, 0.038%
- Clc1ccc(Nc2nc3ccccc3c3nc(C4CCCCC4)[nH]c23)cc1Cl — higher, 4.77%
- COc1cc(C(C)=O)c(OC)c2c1OC(C)(C)C=C2 — higher, 2.32%
- C1=Cc2ccccc2C(=C2CCN(CCCCc3nn[nH]n3)CC2)c2ccccc21 — higher, 0%
- Cc1ccc(-c2ncc[nH]2)cc1NC(=O)c1ccc(OCc2ccccn2)cc1 — lower, -6.32%
- CC(C)=CCCC1(C)C2CCC1(C)C(O)C2 (centres undefined) — lower, -16.1%
- NCC(CNc1nc(Nc2cccc(NC(=O)N3CCCC3)c2)ncc1I)C(=O)c1cccs1 (centres undefined) — lower, -14.7%

Point of comparison: `CC(=O)O[C@H]1C[C@@](O)(C(C)C)[C@@H]2[C@@H](OC(=O)c3ccc(O)cc3)CC(C)=CC[C@@]12C`, “activity, negative = inhibition” value 0% [at 25.7 µM]. Against it:
- COC(=O)C[C@H]1C(C)(C)[C@H](OC(=O)c2ccccc2)C2CC3=C4CC(=O)O[C@@H](c5ccoc5)[C@]4(C)CCC3[C@@]1(C)C2=O (some centres undefined) — higher, 0.725% [at 25.7 µM]

Point of comparison: `C[C@H]1CC[C@@]2(OC1)O[C@H]1CC3[C@@H]4CC[C@@H]5C[C@@H](O[C@@H]6O[C@H](CO)[C@@H](O[C@@H]7O[C@H](CO[C@@H]8OC[C@@H](O)[C@H](O)[C@H]8O)[C@@H](O[C@@H]8O[C@H](CO)[C@H](O)[C@H](O)[C@H]8O)[C@H](O)[C@H]7O)[C@H](O)[C@H]6O)CC[C@]5(C)C4CC[C@]3(C)[C@H]1[C@@H]2C` (some centres undefined), activity, negative = inhibition 2.05% [at 11.6 µM]. Against it:
- CC1(C)CC[C@]23CO[C@@]4(CCC5[C@@]6(C)CC[C@H](O[C@@H]7OC[C@H](O[C@@H]8O[C@H](CO)[C@@H](O)[C@H](O)[C@H]8O[C@@H]8OC[C@@H](O)[C@H](O)[C@H]8O)[C@H](O)[C@H]7O)[C@@](C)(CO)C6CC[C@@]5(C)[C@]4(C)CC2=O)[C@@H]3C1 (some centres undefined) — higher, 3.95% [at 11.6 µM]

With `Cn1nc(-c2ccc(C(F)(F)F)cc2)nc2c(=O)n(C)c(=O)nc1-2` the Potency was 3.01 µM (active).
